Out of some 310,000 compounds screened, about 14,000 (4.5%) showed an effect of 50% or more. Effects have a minus sign here. The list comes from a sample in which strong results are over-represented; it also holds similar structures and randomly drawn compounds.
target: human ether-à-go-go-related gene (hERG) potassium channel (human, UniProt Q12809); experiment: primary screen, population patch clamp on CHO cells stably expressing hERG; higher = less effect of the substance
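Also: peak tail current of the secondary pulse compared with the same well before compound.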

Sequence of human ether-à-go-go-related gene (hERG) potassium channel (Q12809 whole entry, looked up): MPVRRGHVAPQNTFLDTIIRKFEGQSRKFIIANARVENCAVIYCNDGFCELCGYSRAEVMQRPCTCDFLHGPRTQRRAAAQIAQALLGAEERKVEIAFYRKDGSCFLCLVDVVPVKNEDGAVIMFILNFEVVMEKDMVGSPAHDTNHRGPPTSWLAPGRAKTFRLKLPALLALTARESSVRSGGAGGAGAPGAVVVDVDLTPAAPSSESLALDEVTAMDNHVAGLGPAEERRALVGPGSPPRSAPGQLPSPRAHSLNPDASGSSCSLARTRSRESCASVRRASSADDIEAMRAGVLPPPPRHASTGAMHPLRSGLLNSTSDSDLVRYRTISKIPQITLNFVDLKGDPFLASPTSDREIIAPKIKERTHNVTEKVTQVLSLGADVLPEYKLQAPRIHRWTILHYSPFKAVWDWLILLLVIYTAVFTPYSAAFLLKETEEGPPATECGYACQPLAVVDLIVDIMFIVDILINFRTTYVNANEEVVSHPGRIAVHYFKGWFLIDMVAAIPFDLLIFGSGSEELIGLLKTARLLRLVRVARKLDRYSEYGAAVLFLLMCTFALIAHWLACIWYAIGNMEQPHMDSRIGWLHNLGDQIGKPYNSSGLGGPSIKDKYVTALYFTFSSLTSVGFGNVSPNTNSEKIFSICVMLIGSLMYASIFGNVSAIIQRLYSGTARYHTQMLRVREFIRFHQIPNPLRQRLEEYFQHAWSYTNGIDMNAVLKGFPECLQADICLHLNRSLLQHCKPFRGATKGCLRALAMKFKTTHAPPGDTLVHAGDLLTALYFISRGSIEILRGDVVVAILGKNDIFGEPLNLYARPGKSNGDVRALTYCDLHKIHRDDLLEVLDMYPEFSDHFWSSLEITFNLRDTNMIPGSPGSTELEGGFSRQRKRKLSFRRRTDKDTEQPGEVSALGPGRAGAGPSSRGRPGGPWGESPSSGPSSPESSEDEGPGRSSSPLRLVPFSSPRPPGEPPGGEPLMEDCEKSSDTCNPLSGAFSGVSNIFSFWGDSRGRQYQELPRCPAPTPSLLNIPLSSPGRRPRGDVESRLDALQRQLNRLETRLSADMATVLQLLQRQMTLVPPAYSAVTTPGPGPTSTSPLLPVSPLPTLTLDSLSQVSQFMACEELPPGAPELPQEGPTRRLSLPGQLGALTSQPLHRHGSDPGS

Structure (SMILES)	hERG current change (%, negative = inhibition) at 10uM
CCCCc1ccc(NC(=O)C(=O)NCCN2CCN(Cc3ccc([N+](=O)[O-])cc3)CC2)cc1	-66.7%
CCN(CC)CCn1c(SCC(=O)NCCC2=CCCCC2)nc2c(sc3ccccc32)c1=O	35.5%
CN(Cc1cccc(F)c1)C(=O)c1cc(S(=O)(=O)N2CCOCC2)ccc1N1CCCC1	-24.5%
Cc1ccc(N2C(=O)N(CC(=O)NC(c3ccccc3)c3ccccc3)C(=O)C2C)cc1 (stereo not drawn)	-32.6%
CN1C[C@H](CO)C=C2c3cccc4[nH]cc(c34)C[C@H]21	4.32%
Cc1c(C(=O)N2CCOCC2)oc2ccccc12	5.05%
CCOC(=O)C1CCN(c2c(NCc3ccc(C(=O)NCCOC)cc3)c(=O)c2=O)CC1	-7.38%
CCN1CCCC(OC(=O)c2cc(-c3ccccc3Cl)nc3ccccc23)C1.Cl (stereo not drawn)	-65.3%
COc1ccc(-c2ccc(SCC(=O)NC3CCCCC3)nn2)cc1OC	16.4%
Nc1nc2ccccc2n1CCN1CCCC1	6.04%
CSCCC(NC(=O)c1ccccc1Cl)C(=O)N1CCN(C(C)=O)CC1 (stereo not drawn)	-26.9%
COc1ccc(O)c(CN2CCC(n3nccc3NC(=O)C3CCCC3)CC2)c1	-50.8%
COc1cc(CN2CCCC(C(=O)c3ccc4c5c(cccc35)CC4)C2)cc(OC)c1O (stereo not drawn)	-53%
O=C(Oc1c(Br)cc(C(=S)N2CCOCC2)cc1Br)c1ccc(Cl)cc1	11.3%
O=C(C1CCCC1)N1CCC(CC2CC(c3ccc(Cl)cc3)=NO2)(C(=O)NCC2CCCCC2)CC1 (stereo not drawn)	-24.1%
O=C(CSc1nc2c(sc3ccccc32)c(=O)n1CCCN1CCCC1)NCc1ccccc1	-80.8%
O=C(Cc1ccc(F)cc1)N/N=C/c1ccncc1	-8.56%
CCOC(=O)c1cc2c(=O)n3ccccc3nc2n(C)c1=NC(=O)c1c(-c2c(F)cccc2Cl)noc1C	14%
CCC[N+]12CCC(CC1)C(C(O)(c1ccccc1)c1ccccc1)C2.[Br-] (stereo not drawn)	-0.95%

Structure (SMILES)	hERG current change (%, negative = inhibition) at 10uM
O=C(CN(CC1CCCO1)C(=O)CNS(=O)(=O)c1ccc(Cl)cc1)NCCc1ccccc1 (stereo not drawn)	-20.8%
Cc1c(Br)c([N+](=O)[O-])nn1CC(=O)N1CCN(Cc2ccccc2)CC1	-56.4%
COc1ccc(CCN(C)C2CCCN(C(=O)Cn3cccn3)C2)cc1OC (stereo not drawn)	-6.28%
CCN(CC(=O)Nc1cccc(OC)c1)C(=O)c1cccc(S(=O)(=O)N2CCc3ccccc32)c1	-1.63%
CCOc1cccc(OCCCOc2cccc3cccnc23)c1	-8.52%
COc1ccccc1CN1CCC(n2nccc2NC(=O)c2ccccc2Cl)CC1	-76.2%
O=C(CCCN1C(=O)CCC1=O)Nc1ccc(Cl)c(C(F)(F)F)c1	-18.8%
COCCN(C(=S)Nc1cccc(Cl)c1C)C(C)c1ccco1 (stereo not drawn)	-15.4%
Cc1cc(C)n(CC(C)NCc2cn[nH]c2-c2ccc(C)c(C)c2)n1 (stereo not drawn)	-35.7%
COc1ccc2cc3cc(C(=O)NCc4ccco4)oc3nc2c1	-9.75%
CCOC(=O)C1(CCc2ccccc2)CCN(C(=O)c2cccc(C)n2)CC1	-11.4%
Cc1ccc(C2c3[nH]c4ccccc4c3C[C@H]3C(=O)N(c4ccccc4C(=O)N4CCC[C@@H]4C(=O)O)C(=O)N23)cc1 (stereo partly drawn)	-0.654%
Cc1cccc2nc(CSCc3ccco3)cn12	-2.01%
Cn1cnnc1SCC(=O)N1N=C2/C(=C/c3ccco3)CCCC2C1c1ccco1 (stereo not drawn)	-25.6%
Br.N#Cc1ccc(OCC(=O)NN2Cc3ccccc3C2=N)cc1	4.14%
COc1ccc(/C=N/NC(=O)c2cccnc2)cc1CN1CCOCC1	13.6%
Cc1ccc(Cl)cc1NC(=O)c1ccccc1OCC(=O)N1CCOCC1	-63.6%
COc1ccc(Nc2nc(N)c3ccccc3n2)c(OC)c1.Cl	-14.9%
O=C(CO/N=C/c1ccc(OC(F)F)cc1)NCc1ccco1	-51.8%

Structure (SMILES)	hERG current change (%, negative = inhibition) at 10uM
COc1ccccc1CNC(=O)C(C)n1nc(C)c2c(C)n(-c3ccccc3)nc2c1=O (stereo not drawn)	-0.0415%
COc1ccc(C2=NN(C(C#N)c3ccc(OC)c(OC)c3)C(c3ccccc3)C2)cc1 (stereo not drawn)	23.8%
Cc1ccc(C(O)(COC(=O)C(C)C)COC(=O)C(C)C)c(O)c1	3.76%
COc1ccccc1N1CCN(C2CCC(C)CC2)CC1 (stereo not drawn)	4.87%
COc1ccccc1CCNC(=O)C(C)n1nc(C)c2c(C)n(-c3ccccc3)nc2c1=O (stereo not drawn)	-12.3%
CN1CCN(C(c2cccnc2)c2ccc3cccnc3c2O)CC1 (stereo not drawn)	-4.29%
O=C(c1ccc(-n2cccn2)cc1)N1CCN(c2ncccc2C(F)(F)F)CC1	-60.4%
CN(c1ccc(OCC(=O)N2CCN(C/C=C/c3ccccc3)CC2)cc1)S(=O)(=O)c1cccs1.Cl	-30.6%
O=C(CN1N=C(c2ccccc2)CCC1=O)NCCN1CCc2ccccc2C1	-15.7%
Cl.c1coc(CNc2nc(N3CCCCC3)nc3ccccc23)c1	-77.5%
Cc1c(C)n2c(SCC(=O)N3CC(C)OC(C)C3)nnc2[nH]c1=O (stereo not drawn)	9.45%
COc1ccc(C(=O)Nc2ccnn2C2CCN(CC3CC=CCC3)CC2)cc1 (stereo not drawn)	-37.4%
Cc1ccc(CN2CCCN(Cc3ccccc3C)S2(=O)=O)cc1	21.1%
Cc1ccc(C(=O)N/C(=C/c2ccccc2F)C(=O)NCCCn2ccnc2)cc1	-40.5%
CCOC(=O)C1(CCOc2ccccc2)CCN(Cc2cccc3nonc23)CC1	-28.6%
CN(CC(=O)Nc1ccc(Cl)c(S(=O)(=O)N2CCOCC2)c1)C(=O)c1cccs1	-44.2%
Cn1cc(P(=O)(N2CCOCC2)N2CCOCC2)cc1P(=S)(N1CCOCC1)N1CCOCC1	16.6%
CC(=O)c1ccc(NC(=O)CSc2nnc(-c3ccco3)o2)cc1	-73.9%
O=C(NC1CCN(Cc2ccccc2)CC1)c1cccc(S(=O)(=O)Nc2cc(C(F)(F)F)ccc2Cl)c1	-48.8%

— paper PMC4336329 (PLoS ONE, 2015)
